Measured values from PubChem BioAssay (NCI).
Compounds without any hit were thinned out: in the full panel of roughly 83,000, 20% have a hit.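 Cell lines were cultured in 96-well plates, exposed to a single compound concentration, and assessed for percent growth 48 hours later.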 Values without a mark were called inactive. Calls of active or inactive are those of the source. Rule for the calls: active = growth percent below 10; inactive = the rest.

Tests used:
Assay in all cases: NCI-60 one-dose screen, 48 h (100 = growth as untreated, 0 = no growth, -100 = all killed)
Conditions in all cases: 10 µM
[1] = system: HT29 colon
[2] = system: SNB-75 CNS
[3] = system: SNB-19 CNS
[4] = system: U251 CNS
[5] = system: PC-3 prostate
[6] = system: SK-MEL-5 melanoma
[7] = system: UACC-62 melanoma
[8] = system: LOX IMVI melanoma
[9] = system: SK-MEL-28 melanoma
[10] = system: SK-MEL-2 melanoma

| Compound | growth [1] | growth [2] | growth [3] | growth [4] | growth [5] | growth [6] | growth [7] | growth [8] | growth [9] | growth [10] |
| --- | --- | --- | --- | --- | --- | --- | --- | --- | --- | --- |
| CCc1ccc2c(c1)N(CCO)C1=C(C(=O)OC1)C2c1ccccc1 (stereo not given) | 86.3% | 88% | 104% | 45.4% | 93.5% | 87.3% | 70.6% | 94.5% | 90.9% | – |
| COc1cccc(C(=O)Nc2ccc(CN3CCc4nc5cc(OC)c(OC)cc5cc43)cc2)c1 | 16.2% | 49.2% | 69.7% | 33.9% | 21.7% | 50.1% | 67.3% | 31.3% | 73.2% | – |
| COc1cc2nc(Nc3cccc(NC(C)=O)c3)nc(N)c2cc1OC | 111% | 85% | 103% | 94.7% | 60% | 95.5% | 91.7% | 86.7% | 90.3% | – |
| COc1ccc(-c2nn(-c3cccc(NC(=O)c4ccc(Cl)c(Cl)c4)c3)cc2-c2ccncc2)cc1Cl | 78.2% | 74.8% | 87.1% | 64% | 48.6% | 78.8% | 83.7% | 91.2% | 75.3% | – |
| COc1ccc(-c2nn(-c3cccc(NC(=O)Nc4ccccc4)c3)cc2-c2ccncc2)cc1Cl | -69.6% (active) | 27.5% | 83.5% | -35.8% (active) | 8.81% (active) | 42.1% | 46.4% | 29% | 11.3% | – |
| COc1ccc(/C=C2/CN(C(=O)c3ccccc3F)C/C(=C\c3ccc(OC)cc3)C2=O)cc1 | -82.5% (active) | 68.9% | 77% | 9.44% (active) | 52% | 48.6% | 56.5% | -54.5% (active) | 69.4% | 94.1% |
| COc1ccc2c(c1)N(CCO)C1=C(C(=O)OC1)C2c1cc(OC)c(OC)c(OC)c1 (stereo not given) | -4.82% (active) | 38.3% | 19.1% | 9.9% (active) | 21.9% | -24.7% (active) | 8.69% (active) | 25.1% | 65.6% | – |
| O=C(Nc1ccc(OS(=O)(=O)c2ccccc2)cc1)C12CC3CC(CC(C3)C1)C2 | -19.9% (active) | 56.4% | 71.8% | 34.6% | 23.6% | 32% | 57% | 40% | 75% | – |
| C[N+](C)(C)c1ncnc2nc[nH]c12 | 104% | 70% | 94.9% | 93.9% | 115% | 85.4% | 90.4% | 90.4% | 108% | 75.8% |
| COc1ccc([N+](=O)[O-])c(C(=O)O)c1 | 102% | 100% | 103% | 101% | 99.8% | 98.5% | 106% | 98.5% | 106% | – |
| CCCCCCNC(=O)Oc1ccc(/C(=C(/CC)Cc2ccccc2)c2ccc(OCCN3CCCCC3)cc2)cc1 | 20.3% | 80.2% | 85.9% | 69.3% | 73.2% | 84.5% | 99.5% | 96.8% | 96.4% | – |
| CCOC(=O)C(CSC(c1ccccc1)(c1ccccc1)c1ccccc1)NC(=O)C(CSC(c1ccccc1)(c1ccccc1)c1ccccc1)NC(c1ccccc1)(c1ccccc1)c1ccccc1 (stereo not given) | 113% | 86.8% | 107% | 97.3% | 102% | 98.6% | 113% | 99.6% | 99.8% | 115% |
| Cc1ccc(Nc2nnc(-c3cc(-c4ccncc4)n(-c4ccccc4)n3)s2)cc1 | 36.9% | 116% | 89.7% | 65.6% | 56.1% | 67.7% | 83.9% | 58.5% | 106% | 92.4% |
| FC(F)(F)c1ccc(-c2cnc(Cl)nc2N2CCC3(CC2)OCCO3)cc1 | 96.9% | 93.8% | 102% | 85.3% | 87.2% | 93.8% | 96.8% | 90.4% | 102% | – |
